Inconclusive results are not listed. Where a call stands in place of a potency, no number is given. The source made the active and inactive calls. Calls follow the shape of the dose curve; as a rule, active = well fitted curve in the direction sought with a large enough effect; inconclusive = small, poorly fitted or top-dose-only effect, or another doubt; inactive = no such curve, though single readings can be large; an effect the other way counts as inactive or inconclusive.
How the values were obtained:
[1] = target: Aldehyde dehydrogenase, mitochondrial (Homo sapiens) (UniProt P05091); test: qHTS for Inhibitors of the Aldehyde Dehydrogenase Family (ALDH2) Primary screen (AID 2061308); also: nearly all actives have a fitted effect of over 55% in size
[2] = target: Retinaldehyde dehydrogenase 3 (Homo sapiens) (UniProt P47895); test: qHTS for Inhibitors of the Aldehyde Dehydrogenase Family (ALDH1A3) Primary screen (AID 2061315)

Row | SMILES | Potency [1] | Potency [2]
1 | N#Cc1nc(Nc2cccc(-c3ccccc3)c2)nc(NC2CCCC2)n1 | inactive | inactive
2 | Cc1cc2c(s1)c1cnn(Cc3ccc(OC(F)F)cc3)c(=O)c1n2C | inactive | inactive
3 | O=S(=O)(c1ccc2c(c1)OCCO2)N1CCN(S(=O)(=O)c2ccccn2)CC1 | inactive | inactive
4 | Cc1ccc(-c2cc(C(=O)Nc3ccc(C(=O)O)cc3)c3ccccc3n2)cc1C | inactive | inactive
5 | C=C[C@@]12COC(=O)C(=C)C1[C@@H](O)[C@H](C(=C)C(=O)OC)[C@@H](OC(=O)C(=C)CO)C2 (some centres not stated) | inactive | inactive
6 | O=C(O)c1ccc2c(c1)C(=O)N([C@H](Cc1ccc(Cl)cc1)C(=O)O)C2=O | inactive | inactive
7 | O=C(OCC#CCSc1nnc(-c2cccc3ccccc23)o1)c1ccc2ccccc2c1 | inactive | inactive
8 | Cc1cc2c(s1)c1cnn(Cc3ccc(C(C)(C)C)cc3)c(=O)c1n2C | inactive | inactive
9 | Cc1nc(NC2CCCCC2)c2nc(-c3ccccc3)n(CC3CCN(C)CC3)c2n1 | inactive | inactive
10 | CC(=O)Nc1ccc(NC(=S)NC(=O)c2ccc(C(C)(C)C)cc2)cc1 | inactive | inactive
11 | N#Cc1cccc(NS(=O)(=O)c2ccc3c(c2)CCC(=O)N3)c1 | inactive | inactive
12 | COCCNc1nc(C)nc2c1nc(-c1ccccc1)n2CC1CCN(C)CC1 | inactive | inactive
13 | O=C(Cc1ccc(Cl)c(Cl)c1)Nc1ccc(S(=O)(=O)NCc2ccco2)cc1 | inactive | inactive
14 | CN(Cc1cccs1)c1ncnc2ccc(-c3ccc4cn(C)nc4c3)cc12 | inactive | inactive
15 | O=c1c2ccccc2nc2sc(Nc3ccc4c(c3)CNC4)nn12 | inactive | inactive
16 | COc1cc(F)c(S(=O)(=O)N2CCN(S(=O)(=O)c3ccc4c(c3)OCCO4)CC2)c(F)c1 | inactive | inactive
17 | Cc1ccc(-c2ccc(C(C)Nc3nc(-c4ccccc4C(C)C)ncc3C)cc2)cn1 (configuration not stated) | inactive | inactive
18 | COc1cc(O)c(C(CC(=O)N2CCCC(C(=O)N3CCCCC3)C2)c2ccc3c(c2)OCO3)c(OC)c1 (configuration not stated) | inactive | inactive
19 | C/C=C(\C)C(=O)OC1C(C)C2(O)C(C=C(CO)CC3(O)C(=O)C(C)=CC32)C2C(C)(C)C12OC(=O)C(C)C (configuration not stated) | inactive | inactive
20 | Fc1cc(Nc2nc(-c3ccncc3)nc3ccccc23)ccc1-c1cc(F)c(F)c(F)c1 | inactive | inactive
21 | CCOc1ccc(CCNC(=O)Cc2ccccc2)cc1OCC | inactive | inactive
22 | Cc1ccc(CN(C)c2ncnc3ccc(-c4ccc(C(=O)O)o4)cc23)o1 | inactive | inactive

Row | SMILES | Potency [1] | Potency [2]
23 | Cc1cc(C)nc(NC(=S)N2CCN(c3cccc(C#N)c3)CC2)c1 | inactive | inactive
24 | Cc1csc(CNc2ncnc3ccc(-c4cccc(Cl)c4)cc23)c1 | inactive | inactive
25 | O=C(Nc1ccc(S(=O)(=O)Nc2nccs2)cc1)c1cccnc1 | inactive | inactive
26 | COc1ccc(-c2ccc(=O)n(CC(=O)NCCc3ccccc3)n2)cc1OC | inactive | inactive
27 | Nc1ncc(S(=O)(=O)N2CCOCC2)s1 | inactive | inactive
28 | C[C@@H]1[C@H]2[C@H](O[C@@H]3O[C@H](CO)[C@@H](O)[C@H](O)[C@H]3O)OC=C(C(=O)O)[C@H]2C[C@@H]1O | inactive | inactive
29 | C/C=C(\C)C(=O)OC1C[C@@]2(COC(C)=O)O[C@H]2/C=C\[C@@]2(C)O[C@@H]2[C@H]2OC(=O)C(COC(C)=O)=C12 (some centres not stated) | inactive | inactive
30 | Cc1cc(C)nc(NC(=S)N2CCN(c3nccc4ccccc34)CC2)c1 | inactive | inactive
31 | COc1ccc2cc3c(NC(=O)c4ccco4)nn(C)c3nc2c1 | inactive | inactive
32 | Cc1ccc(C(=O)Nc2ccc(N3CCCCC3)cc2)cc1 | inactive | inactive
33 | COC(=O)c1ccc(OC(C)=O)c2ncccc12 | inactive | inactive
34 | Cc1ccc(-c2ccc(=O)n(CC(=O)N(C)[C@H](C)c3ccccc3)n2)cc1 | inactive | inactive
35 | COc1cc(O)c(C(CC(=O)N2CCOCC2)c2ccc3c(c2)OCO3)c(OC)c1 (configuration not stated) | inactive | inactive
36 | O=C1CCCC2=C1C(c1[nH]ncc1Cl)N=C(Nc1nc3cc([S+](=O)([O-])N4CCOCC4)ccc3o1)N2 (configuration not stated) | inactive | inactive
37 | Cc1ccc2nsnc2c1S(=O)(=O)Nc1cccc2cccnc12 | inactive | inactive
38 | Cc1ccc(NS(=O)(=O)c2cccc(C(=O)Nc3nc(-c4ccccc4)cs3)c2)cc1 | inactive | inactive
39 | O=S1(=O)N=C(N2CCOCC2)c2ccccc21 | inactive | inactive
40 | Cc1ccc(OCCn2c(CCNC(=O)COc3ccccc3Br)nc3ccccc32)cc1 | inactive | inactive
41 | Cc1cc2c(s1)c1cnn(Cc3cc(F)c(F)c(F)c3)c(=O)c1n2C | inactive | inactive
42 | Cc1ccccc1S(=O)(=O)N1CCc2cc(-c3nc(NC(=O)Cc4ccc5c(c4)OCO5)sc3C)ccc21 | inactive | inactive
43 | O=S(=O)(Nc1nc(CN2CCOCC2)nc2sc3c(c12)CCC3)c1ccc2c(c1)OCCO2 | inactive | inactive
44 | O=C(Nc1nc(Nc2cc(F)cc(F)c2)nc(NC2CCCC2)n1)OCc1ccccc1 | inactive | inactive

Row | SMILES | Potency [1] | Potency [2]
45 | c1ccc(CN(Cc2ccccc2)Cc2nnc(-c3cc4ccccc4[nH]3)o2)cc1 | inactive | inactive
46 | Cc1cccc(-n2cnc3cc(C(=O)NC(C)(C)C)ccc32)c1 | inactive | inactive
47 | c1cncc(-c2ccc(CNc3nc(-n4ccnc4)nc4ccccc34)cc2)c1 | inactive | inactive
48 | NC(=O)c1ccc(O)c2ncccc12 | inactive | inactive
49 | O=S(=O)(c1ccc(Cl)cc1)N1CCN(S(=O)(=O)c2ccc3c(c2)OCCO3)CC1 | inactive | inactive
50 | COC(=O)c1sc2c(c1-c1nc3ccccc3s1)CCNC2 | inactive | inactive
51 | O=C1CN(S(=O)(=O)c2ccc3c(c2)OCCO3)CCN1S(=O)(=O)c1c(F)cccc1F | inactive | inactive
52 | O=C(CNC(=O)c1ccc(Cl)cc1)OC(C(=O)Nc1cc(C(F)(F)F)ccc1Cl)c1ccccc1 (configuration not stated) | inactive | inactive
53 | O=C1CCCC2=C1C(c1cccc(F)c1)N=C(Nc1nc3ccccc3o1)N2 (configuration not stated) | inactive | inactive
54 | C=CCc1cccc(CNc2ccc(S(=O)(=O)Nc3nccs3)cc2)c1O | inactive | inactive
55 | Cc1ccc2nc(NC3=NC4(CCCC4)C4=C(CCCC4=O)N3)oc2c1 | inactive | inactive
56 | Cc1cc(C)nc(NC(=S)N2CCN(c3cc(Cl)c(Cl)cc3Cl)CC2)c1 | inactive | inactive
57 | Cc1cc2c(s1)c1cnn(Cc3ccc(C#N)cc3)c(=O)c1n2C | inactive | inactive
58 | Cc1cc2c(s1)c1cnn(Cc3cc(F)ccc3C)c(=O)c1n2C | inactive | inactive
59 | O=C(Nc1cc(F)cc(F)c1)Nc1nnc(-c2ccncc2)s1 | inactive | inactive
60 | Cc1cc(C)nc(/N=C(\NC#N)N2CCN(c3cccc(C(F)(F)F)c3)CC2)c1 | inactive | inactive
61 | CONC(=O)C[C@@H](C#N)NC(=O)[C@@H]1CCCN1C(=O)[C@@H](NC(=O)c1ccc(N)c(Cl)c1)C(C)(C)C | inactive | inactive
62 | CC(=O)NC(c1cc(F)c2cccnc2c1O)C(C)C (configuration not stated) | inactive | inactive
63 | C=C(C(=O)O)[C@@H]1CC[C@@]2(C)CC[C@H](O)[C@@]2(C(C)=O)C1 | inactive | inactive
64 | Cc1cc(N[S+](=O)([O-])c2ccc(NC(=O)Cc3ccccc3Cl)cc2)no1 | inactive | inactive
65 | N#Cc1nc(Nc2cc(F)cc(F)c2)nc(Nc2cc(F)cc(F)c2)n1 | inactive | inactive
66 | O=c1c2ccc(C(F)(F)F)cc2nc2sc(Nc3ccc4c(c3)CCC4)nn12 | inactive | inactive
